Assay outcomes (PubChem)
FMDV RLuc: FMDV antiviral activity by Renilla signal. FMDV replicon cells, Renilla luciferase signal. Potency, µM (titrated, usually from 57.5 µM), usual class: inhibitors. 0.32% of 120,000 active. AID 1745857; also: nearly all actives have a fitted effect of over 55% in size
FMDV FLuc: antivirals against foot and mouth disease virus; FMDV antiviral cell assay, firefly luciferase signal; Potency, µM (series often up to 57.5 µM), hits mostly inhibitors; 0.23% of 120,000 active; AID 1745856; also: nearly all actives have a fitted effect of over 60% in size
Hits are given with their value; - = inactive; ? = inconclusive; [ ] = remark or other dose. This is a sample that favours compounds with a hit; in the whole collection about 0.4% have one here. Calls follow the shape of the full dose curve.

SMILES	FMDV RLuc	FMDV FLuc
COc1ccc(NC(=O)COc2ccccc2C)c2cccnc12	14µM	?
CCCN(C(=O)c1cc2c(=O)oc3ccc(C)cc3c2s1)c1ccc(OCC)cc1	-	?
Cc1ccc(C)c(NC(=O)CSc2nc(-c3ccccc3)cc(=O)[nH]2)c1	-	-
c1ccc(OCCNC2CCCC2)cc1	-	-
COc1cc(CNC(=O)c2ccc3nc(Cc4ccccc4)oc3c2)cc(OC)c1OC	?	14.1µM
COc1ccc(-c2cnnn2-c2ccc(NC(=O)c3ccc(S(=O)(=O)N(C)C)cc3)cc2)cc1	6.3µM	?
CCc1ccc(-c2noc(CN3CCCc4c(C(=O)NC(C)C)cccc43)n2)cc1	-	-
Cn1nc(CC(=O)Nc2cccc(OC(=O)c3ccc(Cl)cc3)c2)c2ccccc2c1=O	-	-
CC1OC(OC2CCC3(C=O)[C@H]4CCC5(C)C(C6=CC(=O)OC6)CCC5(O)[C@@H]4CCC3(O)C2)CC2OC(C)(C)OC12 (stereo partly specified)	1.3µM	1µM
COc1ccccc1NC(=O)CSc1nc2ccsc2c(=O)n1C	22µM	22µM
CC1OC(OC2CCC3(C=O)[C@H]4CCC5(C)C(C6=CC(=O)OC6)CCC5(O)[C@@H]4CCC3(O)C2)CC(O)C1O (stereo partly specified)	0.28µM	?
COc1ccc(-c2noc(N3CCN(c4ccc(Cl)cc4)CC3)n2)cc1OC	-	-
CC1CC1c1ccc(CNCc2ccco2)o1 (stereo unspecified)	-	-
COc1cc(CN2CCc3nc(N4CCN(c5ncccn5)CC4)ncc3C2)cc(OC)c1OC	7.1µM	?
O=S(=O)(NCc1ccc(S(=O)(=O)N2CCCCC2)cc1)c1ccc2c(c1)CCC2	-	-
COc1cc(CNC(=O)c2ccc3nc(CCc4ccccc4)oc3c2)cc(OC)c1OC	-	-
Nc1ccc(OCC2CC2)c(F)c1	-	-
c1ccc(-c2nc(-c3ccncc3)n[nH]2)nc1	-	-
C=CCNc1nc2c(c(=O)[nH]c(=O)n2C)n1CCCc1ccccc1	-	-
CCOCc1ccc(CNC(=O)c2nccnc2N)cc1	25.1µM	?
CCOc1ccc(C(=O)Nc2nc(C)cs2)cc1OC	-	-
Cc1nc2cc(-c3cccc(F)c3)nn2c(C)c1CCC(=O)Nc1ccc(CN2CCCC2)cc1	-	?
O=C(COc1ccc2c(-c3ccc(F)cc3)noc2c1)OCc1ccccc1	-	2.8µM
Cc1ccccc1OCC(=O)N1CCC(c2nc3ccccc3s2)CC1	-	-
O=C(Nc1ccc(OC2CCCC2)cc1)c1ccncc1	5µM	-
SMILES	FMDV RLuc	FMDV FLuc
Cc1ccc2cc(C(=O)NCc3ccc(N4CCC(C)CC4)nc3)c(C)nc2c1	1µM	?
CN(C(=O)CSc1nc2ccc(NC(=O)COc3ccc(Cl)cc3)cc2s1)c1ccccc1	-	-
Fc1ccc(/C=N/Nc2ccc(Cl)c(Cl)c2)cc1	-	-
COc1cccc(CNC(=O)c2nc(-c3ccccc3)oc2C)c1	-	-
CCCn1c(NCc2ccc(C)cc2)nc2c1c(=O)n(C)c(=O)n2C	28µM	?
Cn1c(=O)c2c(nc(NCc3ccccc3)n2Cc2ccccc2)n(C)c1=O	-	-
CCC1CN(C(=O)N2CCC(C(=O)N3CCN(c4cc(C)ccc4C)CC3)CC2)c2ccccc2O1 (stereo unspecified)	?	20µM
C[C@@H]1O[C@@H](O[C@H]2C[C@@H](O)[C@]3(CO)[C@H]4[C@H](O)C[C@]5(C)[C@@H](C6=CC(=O)OC6)CC[C@]5(O)[C@@H]4CC[C@]3(O)C2)[C@H](O)[C@H](O)[C@H]1O	-	-[11.5 µM]
CCOC(=O)/C=c1/s/c(=C/c2ccc(Cl)cc2)c(=O)n1Cc1ccc(C(=O)OC)cc1	-	-
COc1ccc(NC(=O)CSc2nc3nc(C)cc(C)n3n2)cc1	-	-
Cc1c(CCC(=O)Nc2ccc(F)cc2)c(=O)oc2cc(O)ccc12	-	-
CC12CC[C@H]3[C@@H](CCC4(O)CC(O[N+](=O)[O-])CCC34CO[N+](=O)[O-])C1(O)CCC2C1=CC(=O)OC1 (stereo partly specified)	10µM	?
O=C(c1cccc2ccccc12)N(Cc1ccc2cc[nH]c2c1)C1CC1	-	-
COC(=O)c1ccc(COc2ccc3c(-c4ccc(F)cc4)noc3c2)cc1	-	-
COc1ccc(CNC(=O)C(=O)Nc2ccc(OC)cc2OC)cc1	-	-
CCC1CN(C(=O)N2CCC(C(=O)Nc3cc(C)ccc3C)CC2)c2ccccc2O1 (stereo unspecified)	-	-
O=c1oc2ccccc2c(O)c1C(c1cccc(O)c1)c1c(O)c2ccccc2oc1=O	-	-
COc1ccc(N(Cc2cc(CN3CCOCC3)cs2)S(=O)(=O)c2cc(C)cc(C)c2)cc1	-	25µM
O=C(NC1CCCCCC1)c1ccc2ncsc2c1	-	-
CCC1CN(C(=O)N2CCC(C(=O)NCc3ccccc3C)CC2)c2ccccc2O1 (stereo unspecified)	-	-
CCCN(CCC)c1ccc(NS(=O)(=O)c2cccs2)cc1C(=O)O	-	-
Cc1csc(NC(=O)c2ccc(Oc3ccc(Br)cc3)nc2)n1	12.6µM	?
COc1cc(C(=O)O)c(Br)c(OC)c1OC	-	-
O=C(Nc1ccc2ccccc2n1)c1ccc(S(=O)(=O)N2CCCCC2)cc1	32µM	?
CCCn1c(-n2nc(C)cc2C)nc2c1c(=O)n(CCc1ccccc1)c(=O)n2C	?	-
SMILES	FMDV RLuc	FMDV FLuc
Cc1cc(C)c(NC(=O)Cn2nnc3sc4c(c3c2=O)CCC(C(C)(C)C)C4)c(C)c1 (stereo unspecified)	-	-
N#Cc1ccc(NCCNC(=O)Nc2ccccc2)nc1	-	-
O=C(O)CNCc1ccc(F)cc1	-	-
Cc1ccc(C(=O)/C=C/c2ccc(F)c(Br)c2)o1	-	-
COc1ccc(NC(=O)C(C)Oc2cccc(C)c2C)c2cccnc12 (stereo unspecified)	4µM	?
Cc1cc(N2CCCC2)nc(Nc2ccc(NC(=O)c3c(F)cccc3F)cc2)n1	-	-
Cc1cccc(NC(=O)CCc2nnc3ccc(N4CCC(C)CC4)nn23)n1	-	-
CC1OC(OC2CCC3(C=O)[C@H]4CCC5(C)C(C6=CC(=O)OC6)CCC5(O)[C@@H]4CCC3(O)C2)C(O)C(O)C1O (stereo partly specified)	-	-
Cc1cc2ccccc2n1-c1ccc(C(=O)N2CCC(C(=O)NCc3ccc(Cl)cc3)CC2)s1	?	25.1µM
COc1cc(C2CC(=O)N3CN(c4ccc(F)cc4)CSC3=C2C#N)cc(Br)c1O (stereo unspecified)	-	-
COc1ccccc1CCNC(=O)c1csc(NC2CC2)n1	-	-
CC(C)(C)NC(=O)CN1CCCN(C(=O)C2CCN(c3nc4ccccc4o3)CC2)CC1	-	-
CCCc1cc(=O)[nH]c(SC(C)C(=O)NC(=O)NC2CCCCC2)n1 (stereo unspecified)	?	10µM
COc1cc(C2c3c(oc4cc(C)c(C)cc4c3=O)C(=O)N2CCCN2CCOCC2)ccc1O (stereo unspecified)	-	-
O=C(NC(NC(=O)c1cccnc1)c1ccc(Cl)cc1)c1cccnc1	-	-
CCCCCCCCCCCCCC[N+](C)(C)Cc1ccccc1	25µM	?
CCc1ccccc1Nc1nn2c(=O)c3ccc(C(=O)NC(C)c4ccccc4)cc3nc2s1 (stereo unspecified)	?	11µM
COc1ccc(OC)c(-c2cc(C(=O)NC(C)c3ccccc3)no2)c1 (stereo unspecified)	-	-
Cc1ccc(S(=O)(=O)C(CNC(=O)C(=O)NCCc2ccccc2)c2cccs2)cc1 (stereo unspecified)	-	-
